{
  "source": "PubChem BioAssay (NCI)",
  "note": "Compounds without any hit were thinned out: in the full panel of roughly 83,000, 20% have a hit.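 Cell lines were cultured in 96-well plates, exposed to a single compound concentration, and assessed for percent growth 48 hours later.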 Calls of active or inactive are those of the source.",
  "data": [
    {"system": "T-47D breast", "assay": "NCI-60 one-dose screen, 48 h (100 = growth as untreated, 0 = no growth, -100 = all killed)", "details": "10 µM unless noted", "method": "Growth inhibition of the T-47D human tumor cell line is measured as a screen for anti-cancer activity. Cells are grown in 96 well plates and exposed to the test compound for 48 hours. Compounds are tested at a single concentration, which is 10^-5 M for most compounds. The reported endpoint is percent growth (GI% or GIPRCNT), where numbers from 0 - 100% represent growth inhibition, and numbers from -100% - 0 represent cell death. For example, a value of 40 represents 60% growth inhibition. A value of 0 means no net growth occurred over the course of the experiment. A value of -40 indicates 40% of cells at the beginning of the experiment died by the end of the experiment. A value of -100 means all cells are dead at the end of the experiment.\nNCI-60 Human Tumor Cell Lines Screen was performed using the standard one-dose NCI protocol, which is described in more detail at https://dtp.cancer.gov/discovery_development/nci-60/default.htm.\nCompounds with GIPRCNT values below 10 were considered active. Activity score was based on GIPRCNT using the following formula: […]\nScore is 0 for GIPRCNT values of 100 or above, 50 for GIPRCNT values of 0, and 100 for GIPRCNT values of -100.", "values": [
      {"smiles": "Clc1ccc(-c2nc(NCCc3ccccc3)nc3c(NCCc4ccccc4)cnn23)cc1", "growth": "63.3% (inactive)"},
      {"smiles": "COc1cc(/C=C/C(=O)c2cccc(-n3cc(-c4ccccc4)[nH]c3=O)c2)cc(OC)c1OC", "growth": "-6.56% (active)"},
      {"smiles": "N=c1ccn2c(n1)OC1C(O)C(CO)OC12", "note": "(stereo not given)", "growth": "61% (inactive)"},
      {"smiles": "CNCCNc1nc2ccccc2c2c(=O)c3cc(F)ccc3oc12", "growth": "96.1% (inactive)"},
      {"smiles": "CCn1c(Sc2nnc(NC(=O)CSC(=S)N3CCCCC3)s2)nc2c1c(=O)n(C)c(=O)n2C", "growth": "86.9% (inactive)"},
      {"smiles": "C=C(C=O)C1CCC2(C(=O)O)CCC3(C)C(CCC4C5(C)CCC(O)C(C)(C)C5CCC43C)C12", "note": "(stereo not given)", "growth": "45% (inactive)"},
      {"smiles": "CCOC(=O)c1cnn2c(-c3ccc(Cl)cc3)nc(NCc3ccccc3)nc12", "growth": "43.3% (inactive)"},
      {"smiles": "Cn1cc(-c2ccc3nc(-c4ccc(CC(=O)Nc5cc(C(C)(C)C)no5)cc4)cnc3c2)cn1", "growth": "26% [30 µM] (inactive)"},
      {"smiles": "CCN(CC)CCCNC(=O)c1ccc(N)cc1", "growth": "102% (inactive)"},
      {"smiles": "Cc1cn(C2CCCCC2)c(=O)[nH]c1=O", "growth": "108% (inactive)"},
      {"smiles": "CCOC(=O)C1=C(C)NC(SCc2nnc(-c3ccc(Cl)cc3)o2)=NC1c1ccc(Cl)cc1Cl", "note": "(stereo not given)", "growth": "47.4% (inactive)"},
      {"smiles": "COC(=O)CCCNC(=O)C(=O)c1c(O)c(O)c(C(C)C)c2cc(C)c(-c3c(C)cc4c(C(C)C)c(O)c(O)c(C(=O)C(=O)NCCCC(=O)OC)c4c3O)c(O)c12", "growth": "4.43% (active)"},
      {"smiles": "CCN(CC)CC(O)CNc1c2ccc(Cl)cc2nc2ccc(OC)cc12", "note": "(stereo not given)", "growth": "49.7% (inactive)"},
      {"smiles": "N#Cc1c(N)nc2c(nnn2-c2cccc(Br)c2)c1N", "growth": "67.1% (inactive)"},
      {"smiles": "O=C(/C=C/c1ccccc1)c1ccc2ccccc2c1", "growth": "47.4% (inactive)"},
      {"smiles": "COc1cccc(/C=C2\\COc3ccc(O)cc3C2=O)c1OC", "growth": "74.8% (inactive)"},
      {"smiles": "O=C(NCCOCCOCCOCCNC(=O)c1cc2c(o1)C(=O)c1ccccc1C2=O)NC12CC3CC(CC(C3)C1)C2", "growth": "9.45% (active)"},
      {"smiles": "COc1cc(-c2cc(-c3ccc(Nc4nc(Nc5ccccc5)nc(Nc5ccc(Cl)cc5)n4)cc3)nc(N)n2)cc(OC)c1OC", "growth": "38.4% (inactive)"},
      {"smiles": "Cl.Fc1c[c-]c(-c2ccccn2)c(F)c1.[Pt].c1ccc(P(c2ccccc2)C([PH+](c2ccccc2)c2ccccc2)[PH+](c2ccccc2)c2ccccc2)cc1", "growth": "27.7% (inactive)"},
      {"smiles": "O=C1Nc2ccccc2SC1C1SC(=S)N(Cc2ccccc2)C1=O", "note": "(stereo not given)", "growth": "24.1% (inactive)"},
      {"smiles": "CN(C)S(=O)(=O)n1cnc([C@@H]2[C@@H]3C(=O)OC[C@@H]3C[C@]23N=CN(Cc2ccccc2)C3=O)c1", "growth": "102% (inactive)"},
      {"smiles": "Nc1nc(Nc2ccc(Cl)cc2)nn1S(=O)(=O)c1ccc(-c2ccc(F)cc2)cc1", "growth": "68.6% (inactive)"},
      {"smiles": "COc1ccc(-c2nnc(-c3ccc4c(c3)nc(-c3ccccc3)n4C3CCCCC3)o2)cc1", "growth": "4.1% (active)"},
      {"smiles": "CCN(CCO)CC(=O)c1cc(Cl)cc(Cl)c1Cl", "growth": "84% (inactive)"},
      {"smiles": "C=C(C)C1CCC(=C)C2CCC3(C)OC12/C=C(/COC(C)=O)CCC3O", "note": "(stereo not given)", "growth": "112% (inactive)"},
      {"smiles": "CCN(CC)CCOc1ccc(/C(=C(\\C)c2ccc(OC)c(F)c2)c2ccc(Cl)cc2)cc1", "growth": "89.7% (inactive)"},
      {"smiles": "Cc1cc(-c2ccc(N(C)C)cc2)c2sc(=O)[nH]c2n1", "growth": "67.6% (inactive)"},
      {"smiles": "COc1cc(/C=C/C(=O)c2ccc(Nc3nc(Nc4ccccc4)nc(Nc4ccc(Cl)cc4)n3)cc2)cc(OC)c1OC", "growth": "28.3% (inactive)"},
      {"smiles": "Cc1ccc(/C(=N\\N=C(N)N)c2ccccc2)cc1", "growth": "23% (inactive)"},
      {"smiles": "CC(=O)c1sc(-c2ccccc2)cc1N", "growth": "83% (inactive)"},
      {"smiles": "NS(=O)(=O)Oc1ccc(NC(=O)C23CC4CC(CC(C4)C2)C3)cc1Cl", "growth": "75.4% (inactive)"},
      {"smiles": "C#CC[C@H](N)C(=O)O", "growth": "102% [20 µM] (inactive)"},
      {"smiles": "O=c1cc(-c2ccc(OCc3ccccc3)cc2)oc2c(I)c(OCc3ccccc3)cc(OCc3ccccc3)c12", "growth": "104% (inactive)"},
      {"smiles": "CSc1ccc(Cl)c(C(=O)Nc2sccc2C(N)=O)c1", "growth": "44.1% (inactive)"},
      {"smiles": "CN(C)c1cnccn1", "growth": "75.9% (inactive)"},
      {"smiles": "CNC(=O)c1c(NC(=O)c2ccc(C(C)(C)C)cc2)sc2c1CCC(=O)C2", "growth": "-23.5% (active)"},
      {"smiles": "Cc1nn(-c2ccccc2)c2c1C(c1ccc([N+](=O)[O-])cc1)C(C#N)=C(N)O2", "note": "(stereo not given)", "growth": "98.4% (inactive)"},
      {"smiles": "O=c1[nH]c(NCc2nnnn2-c2ccc(Br)cc2)nc2sc3c(c12)CCCC3", "growth": "74.3% (inactive)"},
      {"smiles": "COc1ccc(/C(C)=C(\\c2ccc(Cl)cc2)c2ccc(OCCN3CCCCC3)cc2)cc1F", "growth": "47.4% (inactive)"},
      {"smiles": "COc1cc2c(cc1OC)-c1ccc3cc4c(cc3c1N(CCCN1CCCCC1)C2)OCO4", "growth": "59.2% (inactive)"}
    ]}
  ]
}
